Screening results from PubChem BioAssay.
An excerpt weighted towards active compounds, which were near 19% of everything screened.
DT40 TDP1 CPT = qHTS for Inhibitors of human tyrosyl-DNA phosphodiesterase 1 (TDP1): qHTS in cells in presence of CPT | chicken DT40 Tdp1-/-;hTDP1 cells + 20 nM CPT, ATP luminescence, 48 h | Potency, µM (top dose mostly 46.2 µM), for the others: at the highest dose activity change, negative = growth inhibition, most hits filed as inhibitors | actives 12% (n = 420,000) | AID 686979, 2013; further: potency means the concentration at half of the fitted maximal effect; nearly all actives have a fitted effect of over 55% in size
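Chicken DT40 Tdp1-/- cells complemented with human TDP1, 400 cells/well, exposed to compounds plus 20 nM camptothecin for at least 48 h at 37 C; viability read as ATP content by CellTiter-Glo luminescence.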
HT1080-NT tox = qHTS for induction of synthetic lethality in tumor cells producing 2HG: qHTS for the HT-1080-NT fibrosarcoma cell line; HT-1080-NT fibrosarcoma viability, CellTiter-Glo ATP luminescence, 48 h; actives 1.6% (n = 360,000); Potency, µM (titrated, usually from 46.1 µM), for inactives: at the top dose activity, negative = less viability, hits mostly cytotoxic; AID 686970, 2013;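 further: NT is the 2HG producing partner of a matched IDH1 knockdown line; potency means the concentration at half of the fitted maximal effect; 0% = DMSO-treated cells and -100% = media-only wells without cells; nearly all actives have a fitted effect of over 55% in size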
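Viability of the 2HG-overproducing fibrosarcoma line after 48 hours of compound exposure at 37 degrees C was determined by luminescence with CellTiter-Glo, and concentration-effect curves were then fitted and categorized.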
IL1B secr inh = qHTS for Inhibitors of Inflammasome Signaling: IL-1-beta AlphaLISA Primary Screen; actives 4.7% (n = 360,000); activity change, % at 57.5 µM; THP-1 LPS/ATP IL-1B secretion, AlphaLISA, 16 h; stronger effect = lower value; in the data active means activity change below about -50%; inconclusive means mostly about -30% to -49%
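THP-1 cells pretreated 1 hr with compounds (up to 57.5 uM final), then stimulated with LPS (250 ng/mL final) plus ATP (1.25 mM final); secreted IL-1B measured by AlphaLISA after 16 hr, decreased signal indicating inhibition.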
DT40 TDP1 no CPT = qHTS for Inhibitors of human tyrosyl-DNA phosphodiesterase 1 (TDP1): qHTS in cells in absence of CPT | Potency, µM (titrated, usually from 46.2 µM), without a hit: top-dose activity change, negative = growth inhibition, usual class: inhibitors | actives 15% (n = 420,000) | AID 686978, 2013 | DT40 Tdp1-/- hTDP1 cells, no CPT, ATP luminescence, 48 h; further: potency means the concentration at half of the fitted maximal effect; nearly all actives have a fitted effect of over 55% in size
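Chicken DT40 Tdp1-/- cells complemented with human TDP1, screened without camptothecin (DMSO vehicle only), 400 cells/well. Compounds pin-transferred, cells incubated at 37 °C for at least 48 hr. Growth read as ATP-dependent luminescence (CellTiter-Glo, 30 min at RT).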
HT1080 IDH1KD tx = qHTS for induction of synthetic lethality in tumor cells producing 2HG: qHTS for the HT-1080-IDH1KD cell line; HT-1080 IDH1 knockdown viability, ATP luminescence, 48 h; Potency, µM (series often up to 46.1 µM), for inactives: at the top dose activity, negative = toxicity, most hits filed as cytotoxic; actives 2% (n = 360,000); AID 686971, 2013;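 further: potency means the concentration at half of the fitted maximal effect; 0% = DMSO wells and -100% = cell-free medium wells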
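Assay cells: HT-1080 with IDH1 knockdown, 750 per well, RPMI/5% FBS. Exposure: 48 h at 37 °C following 2 h pre-incubation. Read: CellTiter-Glo luminescence; fitted concentration-response, curve class assigned.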
An asterisk follows results filed as active; ? = inconclusive; . = no result given. Unless noted, the call rests on the fitted dose curve; in most records, active means well fitted curve in the direction sought with a large enough effect; inconclusive means small, poorly fitted or top-dose-only effect, or another doubt; inactive means no such curve, though single readings can be large; an effect the other way counts as inactive or inconclusive. Unless noted, on the % scale 0 is the no-effect control and ±100 the full control effect.

SMILES | DT40 TDP1 CPT | HT1080-NT tox | IL1B secr inh | DT40 TDP1 no CPT | HT1080 IDH1KD tx
FC(F)(F)c1cccc(NC(=S)NC(c2ccccc2)c2ccccc2)c1 | 3.7µM* | ? | -1 | 5.2µM* | ?
COc1ccc2c(CNCc3ccc(C)o3)c(C(=O)O)n(Cc3ccccc3)c2c1 | -27% | . | . | ? | .
COc1ccc(N2CCN(C(=O)CCc3c(C)nn(-c4ccc(N5CCCC5)nn4)c3C)CC2)cc1 | -24% | . | . | -23% | .
CN(C)c1ccc(CN2CCC(C(N)=O)CC2)cc1 | -8% | 3% | 2 | -13% | -1%
CCn1c2ccccc2c2cc(NC(=O)c3ccc(Br)o3)ccc21 | ? | -12% | ? | ? | -9%
Cc1cc2nc(SCCOC(=O)Nc3ccc(Cl)cc3)nc(C)c2cc1C | ? | 10% | 16 | ? | 10%
O=C(NC1CCCCC1)C(c1ccnc2ccccc12)n1c(=O)c(-c2ccccc2)nc2ccccc21 (centres undefined) | 10µM* | 13µM* | 55 | 13µM* | 12µM*
Cc1ccc(NC(=O)CC(C)CC(=O)NCc2ccccc2)cc1Cl (centres undefined) | 13µM* | -5% | 36 | ? | -10%
Cc1ccc(N(CC(O)CN2CCCC2)S(=O)(=O)c2ccc(C)cc2)cc1 (centres undefined) | -9% | -5% | -20 | -12% | 8%
Cc1cc(C)cc(N(C(=O)c2csnn2)C(C(=O)NC(C)(C)C)c2cccnc2)c1 (centres undefined) | 3% | 5% | 17 | 10% | 9%
CCn1c(C)c(Br)c(=O)c(C(=O)OC)c1-c1ccc(Cl)cc1 | 6% | 12% | 3 | 6% | 6%
COc1ccc2c(c1)O[C@H](c1ccc3c(c1)OCO3)[C@@H](O)C2=O | 21µM* | 0% | -6 | ? | -11%
Nc1nonc1-n1nnc(C(=O)N/N=C/c2cccnc2)c1CSc1ccccc1 | 3% | -5% | -4 | -3% | 1%
CCO[C@@H]1OC(C(=O)N2CCOCC2)=C[C@H](c2ccc(Br)cc2)[C@H]1CCCO | ? | 4% | 20 | ? | -20%
CC(C)CC(=O)Nc1c(C(=O)N2CCN(c3ccccc3)CC2)oc2ccccc12 | 15µM* | . | . | 21µM* | .
CCOc1ccc(CCNC(=O)C2CCN(C(=O)c3cc4sccc4n3CC)CC2)cc1OCC | 16µM* | . | . | 18µM* | .
Cc1c(C(=O)N2CCOCC2)c(S(=O)(=O)Nc2cccc(C#N)c2)c(C)n1C | -21% | -2% | -16 | 14% | 17%
Cc1cccc2sc(NNC(=O)c3ccc(S(=O)(=O)N4CCc5ccccc5C4)cc3)nc12 | 2.6µM* | ? | 125 | 2.3µM* | 16µM*
CN(C)c1ccc(-c2nc(-c3cccs3)c(-c3cccs3)[nH]2)cc1 | 10µM* | . | . | 9.2µM* | .
S=C(NCC1CCCO1)Nc1ccc(Cl)c(Cl)c1 (centres undefined) | ? | 0% | -11 | 23µM* | -11%
Cc1ccc(N(CC(=O)Nc2ccc(C)c(F)c2)S(=O)(=O)c2c(C)n[nH]c2C)cc1 | -26% | . | . | ? | .
Cc1ccccc1NC(=O)c1ccc([N+](=O)[O-])o1 | ? | -25% | ? | 12µM* | 26µM*
O=C(N/N=C/c1cc([N+](=O)[O-])ccc1O)c1cccc(NC(=O)c2cccc(Cl)c2)c1 | 5.2µM* | -1% | 92 | 3.3µM* | -13%
COC(=O)C1=C(C)N(CCCC(=O)O)C(=O)NC1c1ccc(C#N)cc1 (centres undefined) | -13% | -11% | 34 | -8% | -3%
CC1CC1C(=O)OCC(=O)Nc1ccc(Cl)cn1 (centres undefined) | 4% | 3% | 23 | 2% | 0%
CCCCCc1c(-c2ccc(F)cc2)ncn1CCc1ccccc1OC | 9.2µM* | ? | -51* | 18µM* | ?
